# From the supplement of paper PMC8728848
# The entries come from a sample that favours the strongest signals as a whole.
# What was measured:
# Experiment in all cases: glycan array binding signal (z-score within array); higher = stronger binding
# Conditions in all cases: glycan notation: IUPAC condensed, linker removed
# [1] = target: Glc(a1-4)Glc
# In short: (§1)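 The binding signal is a Z-score computed within each array and averaged over linkers. Arrays of the same protein sequence at different concentrations or buffers were also averaged together. Data originate from 3228 arrays in the Consortium for Functional Glycomics database, kept only where the protein sequence was available.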
# [2] = target: Glc(b1-4)Glc
# In short: as §1
# [3] = target: GlcA(b1-6)Gal
# In short: as §1
# [4] = target: GlcA3S(b1-3)Gal(b1-4)GlcNAc(b1-2)Man
# In short: as §1
# [5] = target: GlcNAc(b1-2)Man(a1-3)[GlcNAc(b1-4)][GlcNAc(b1-2)Man(a1-6)]Man(b1-4)GlcNAc(b1-4)[Fuc(a1-6)]GlcNAc
# In short: as §1
# [6] = target: GlcNAc(b1-3)Gal(b1-4)GlcNAc(b1-3)Gal(b1-4)GlcNAc
# In short: as §1
# [7] = target: GlcNAc(b1-3)Gal(b1-4)GlcNAc(b1-3)Gal(b1-4)GlcNAc(b1-2)Man(a1-3)[GlcNAc(b1-3)Gal(b1-4)GlcNAc(b1-3)Gal(b1-4)GlcNAc(b1-2)Man(a1-6)]Man(b1-4)GlcNAc(b1-4)[Fuc(a1-6)]GlcNAc
# In short: as §1
# [8] = target: GlcNAc(b1-3)Gal(b1-4)GlcNAc(b1-3)Gal(b1-4)GlcNAc(b1-3)Gal(b1-4)GlcNAc(b1-2)Man(a1-3)[GlcNAc(b1-3)Gal(b1-4)GlcNAc(b1-3)Gal(b1-4)GlcNAc(b1-3)Gal(b1-4)GlcNAc(b1-2)Man(a1-6)]Man(b1-4)GlcNAc(b1-4)GlcNAc
# In short: as §1
# [9] = target: GlcNAc(b1-3)Gal(b1-4)GlcNAc(b1-3)Gal(b1-4)GlcNAc(b1-3)Gal(b1-4)GlcNAc(b1-3)Gal(b1-4)GlcNAc(b1-2)Man(a1-3)[GlcNAc(b1-3)Gal(b1-4)GlcNAc(b1-3)Gal(b1-4)GlcNAc(b1-3)Gal(b1-4)GlcNAc(b1-3)Gal(b1-4)GlcNAc(b1-2)Man(a1-6)]Man(b1-4)GlcNAc(b1-4)GlcNAc
# In short: as §1
# [10] = target: GlcNAc(b1-4)GlcNAc(b1-4)GlcNAc(b1-4)GlcNAc(b1-4)GlcNAc
# In short: as §1
# [11] = target: Man(a1-6)Man
# In short: as §1
# [12] = target: Neu5Ac(a2-3)Gal(b1-3)GlcNAc
# In short: as §1
# [13] = target: Neu5Ac(a2-3)Gal(b1-4)GlcNAc(b1-2)Man
# In short: as §1
# [14] = target: Neu5Ac(a2-3)Gal(b1-4)GlcNAc(b1-3)Gal(b1-4)GlcNAc(b1-2)Man(a1-3)[Neu5Ac(a2-3)Gal(b1-4)GlcNAc(b1-3)Gal(b1-4)GlcNAc(b1-2)Man(a1-6)]Man(b1-4)GlcNAc(b1-4)GlcNAc
# In short: as §1
# [15] = target: Neu5Ac(a2-3)Gal(b1-4)GlcNAc(b1-3)Gal(b1-4)GlcNAc(b1-3)[Neu5Ac(a2-3)Gal(b1-4)GlcNAc(b1-3)Gal(b1-4)GlcNAc(b1-6)]GalNAc
# In short: as §1
# [16] = target: Neu5Ac(a2-3)Gal(b1-4)[Fuc(a1-3)]GlcNAc(b1-2)Man
# In short: as §1
# [17] = target: Neu5Ac(a2-3)Gal(b1-4)[Fuc(a1-3)]GlcNAc(b1-6)[Neu5Ac(a2-3)Gal(b1-3)]GalNAc
# In short: as §1
# [18] = target: Neu5Ac(a2-3)Gal6S(b1-4)GlcNAc
# In short: as §1
# [19] = target: Neu5Ac(a2-3)GalNAc
# In short: as §1
# [20] = target: Neu5Ac(a2-3)[Neu5Ac(a2-6)]GalNAc
# In short: as §1
# [21] = target: Neu5Ac(a2-6)Gal(b1-4)GlcNAc(b1-2)Man
# In short: as §1
# [22] = target: Neu5Ac(a2-6)Gal(b1-4)GlcNAc(b1-2)Man(a1-3)[Gal(b1-4)GlcNAc(b1-2)Man(a1-6)]Man(b1-4)GlcNAc(b1-4)GlcNAc
# In short: as §1
# [23] = target: Neu5Ac(a2-6)Gal(b1-4)GlcNAc(b1-3)Gal(b1-4)[Fuc(a1-3)]GlcNAc(b1-3)Gal(b1-4)[Fuc(a1-3)]GlcNAc
# In short: as §1
# [24] = target: Neu5Ac(a2-6)GalNAc(b1-4)GlcNAc6S
# In short: as §1
# [25] = target: Neu5Ac(a2-8)Neu5Ac(a2-8)Neu5Ac(a2-8)Neu5Ac(a2-3)[GalNAc(b1-4)]Gal(b1-4)Glc
# In short: as §1
# [26] = target: Neu5Gc(a2-3)Gal(b1-3)GlcNAc
# In short: as §1
# [27] = target: Neu5Gc(a2-3)Gal(b1-4)GlcNAc
# In short: as §1
# [28] = target: Neu5Gc(a2-3)Gal(b1-4)GlcNAc(b1-3)Gal(b1-4)GlcNAc(b1-2)Man(a1-3)[Neu5Gc(a2-3)Gal(b1-4)GlcNAc(b1-3)Gal(b1-4)GlcNAc(b1-2)Man(a1-6)]Man(b1-4)GlcNAc(b1-4)GlcNAc
# In short: as §1
binder,measurement,setting,value
Nc3LysM-2 (protein) AHVLQARQSVSCDFATAANTGDTCASFAAAWGITEAAFAKLNPGVSCPGNLIAGSEYCVIGTVSTGAPTTTKAATTSTTPPTTTTTTKATTLSTSTTSVSPTGPSPQMPSITSTCNKFYQVQSGDGCWSIEQAQGVSASDFMAWNKAVDAQCDNLWLGYYVCVGVKGGSSPPPTTTTKPASSSAPTPQMPNTVSNCKKFHKVVSGDGCWAIEQAAGISASDFAKWNPYVDAACDNLWLGYYVCIGV,glycan array binding signal (z-score),[1],-0.04
same,glycan array binding signal (z-score),[2],-1.11
same,glycan array binding signal (z-score),[3],2.36
same,glycan array binding signal (z-score),[4],0.714
same,glycan array binding signal (z-score),[5],-0.543
same,glycan array binding signal (z-score),[6],0.247
same,glycan array binding signal (z-score),[7],3.4
same,glycan array binding signal (z-score),[8],-0.959
same,glycan array binding signal (z-score),[9],-0.307
same,glycan array binding signal (z-score),[10],3.61
same,glycan array binding signal (z-score),[11],0.852
same,glycan array binding signal (z-score),[12],0.767
same,glycan array binding signal (z-score),[13],0.06
same,glycan array binding signal (z-score),[14],4.26
same,glycan array binding signal (z-score),[15],-0.674
same,glycan array binding signal (z-score),[16],-0.075
same,glycan array binding signal (z-score),[17],2.08
same,glycan array binding signal (z-score),[18],-0.155
same,glycan array binding signal (z-score),[19],-1.24
same,glycan array binding signal (z-score),[20],0.668
same,glycan array binding signal (z-score),[21],0.422
same,glycan array binding signal (z-score),[22],-0.256
same,glycan array binding signal (z-score),[23],0.118
same,glycan array binding signal (z-score),[24],-2.04
same,glycan array binding signal (z-score),[25],0.938
same,glycan array binding signal (z-score),[26],0.959
same,glycan array binding signal (z-score),[27],-0.122
same,glycan array binding signal (z-score),[28],-0.459
